The source made the active and inactive calls.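 The calls were made as follows, unless noted: active = primary screen active and over 50% activation in each of two duplicate runs; inactive = the rest.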
Tested on: transient receptor potential cation channel C4 beta (TRPC4), mouse
Experiment: activators of mouse TRPC4 channel, confirmation, cell-based, second round, Fluo4, HEK293 TRPC4beta/mu-opioid, 1 µM (AID 2461)
Conditions: Fluo4 calcium fluorescence, at 1 µM

SMILES	outcome
CN(C)CCCN(Cc1cc2cc3c(cc2[nH]c1=O)OCO3)C(=S)NCc1ccco1	inactive
Cc1cc(OCC(=O)Nc2ccc(N3CCN(C)CC3)cc2)ccc1Cl	inactive
O=C(Nc1ccccc1Oc1cccnc1)C1CCCN(Cc2ccc(F)cc2)C1 (stereo not given)	inactive
Cc1ncsc1CCOC(=O)c1cccc([N+](=O)[O-])c1	inactive
N#C/C(=N\Nc1cccc([N+](=O)[O-])c1)C(=O)c1ccc(Br)cc1	inactive
CC(NC(=O)c1ccco1)C(c1cccs1)N1CCN(c2ccccc2)CC1 (stereo not given)	inactive
O=C(Cc1ccccc1[N+](=O)[O-])OCc1cccc([N+](=O)[O-])c1	inactive
CCOc1cc(CNCCCN2CCOCC2)cc(Br)c1OCc1ccccc1Cl	inactive
O=C(NCCN1CCOCC1)c1cc2sccc2n1Cc1ccc(F)cc1	inactive
Cn1c(-c2ccc(F)cc2)cnc1NCc1ccc(F)cc1F	inactive
Cc1[nH]c2ccc(C(=O)OC(C)C(=O)N(C)c3ccccc3)cc2c1C (stereo not given)	inactive
COc1cc(/C=C2\SC(=O)N(c3ccccc3Cl)C2=O)cc([N+](=O)[O-])c1O	inactive
Cc1ccc2nc(C)cc(Nc3ccc4c(c3)OCCO4)c2c1	inactive
CC1CCN(CCCOc2ccc(OCc3ccccc3)cc2)CC1	inactive
COCCn1c(SCC(=O)c2ccccc2)nc2ccccc2c1=O	inactive
O=C(c1ccco1)N1CCN(C/C=C/c2ccccc2)CC1	inactive
Nc1cc(N2CCCCC2)c([N+](=O)[O-])cc1Cl	inactive
Cc1cc(Cl)c2oc(C(=O)N(C)Cc3nccn3C)c(C)c2c1	inactive
COc1ccccc1C(=O)Nc1ccc2c(c1)CCCN2C(=O)c1cccs1	inactive
COCCNc1c2c(nc3ccccc13)CCC2	inactive

SMILES	outcome
Cc1onc(-c2c(F)cccc2Cl)c1C(=O)N(C)CC(=O)Nc1cccc(F)c1	inactive
Cc1cc(C)c(S(=O)(=O)c2ccccc2C)c(OCC(C)(C)C)n1	inactive
CCCn1c(=O)c2ccccc2n2c(SCCOc3ccccc3)nnc12	inactive
CCOc1ccccc1N(C(=O)c1snc(C(N)=O)c1N)C(C(=O)NCc1ccccc1)c1ccc(O)cc1 (stereo not given)	inactive
Cc1oc(-c2ccoc2)nc1CN(Cc1ccccc1)CC1CC1	inactive
CCCN1CN(Cc2ccco2)c2nc3ccccc3n2C1	inactive
O=C(O)c1ccc(CSc2nc(-c3ccc(Cl)cc3)cc(C(F)(F)F)n2)cc1	inactive
CCCCc1nc2ccccc2c(N)c1CCC (tested in a mixture with another compound)	inactive
CCOC(=O)c1c(NC(=O)/C=C/C(=O)O)sc(C)c1-c1ccc(C(C)(C)C)cc1	inactive
C=C(C)Cn1c(SCC)nc2ccccc2c1=O	inactive
O=C(Nc1ccccc1N1CCN(C(=O)c2ccc(Cl)cc2)CC1)c1cccc([N+](=O)[O-])c1	inactive
CCOC(=O)C1(CCc2ccccc2)CCN(Cc2ccccn2)CC1	inactive
c1csc(CNc2nc(-c3cccs3)nc3ccccc23)c1	inactive
O=C(c1cccc(C(=O)N2CCN(c3ccccc3)CC2)c1)N1CCN(c2ccccc2)CC1	inactive
CCCCN(CCCC)/C(N)=N/c1nc(C)cc(C)n1	inactive
O=C(C1CCN(CC2CC=CCC2)CC1)N(CCc1ccccc1)Cc1ccccc1 (stereo not given)	inactive
CCOC(=O)c1c(NC(=O)C2CC(Cl)=CCC2C(=O)O)sc2c1CCCCC2 (stereo not given)	inactive
COc1ccc(C)cc1N(C(=O)c1snc(C(N)=O)c1N)C(C(=O)NC1CCCCC1)c1ccc(C)o1 (stereo not given)	inactive
CCOC(=O)c1c(N)sc(C(O)(C(F)(F)F)C(F)(F)F)c1-c1ccccc1	inactive
CNc1nc(NCc2ccccc2)c2ccccc2n1	inactive

Tested on: TRPC4 (transient receptor potential cation channel C4 beta), mouse
Experiment: positive allosteric modulators of mouse TRPC4, confirmation, cell-based, second round, Fluo-4, HEK293 TRPC4beta/mu-opioid, 1 µM (AID 2554;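 active = primary screen hit whose fluorescence ratio, in both repeats, exceeds the weak agonist control mean by 3 SD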)
Conditions: DAMGO EC20, Fluo-4 calcium flux, at 1 µM

SMILES	outcome
CN(C)CCCN(Cc1cc2cc3c(cc2[nH]c1=O)OCO3)C(=S)NCc1ccco1	inactive
Cc1cc(OCC(=O)Nc2ccc(N3CCN(C)CC3)cc2)ccc1Cl	inactive
O=C(Nc1ccccc1Oc1cccnc1)C1CCCN(Cc2ccc(F)cc2)C1 (stereo not given)	inactive
Cc1ncsc1CCOC(=O)c1cccc([N+](=O)[O-])c1	inactive
N#C/C(=N\Nc1cccc([N+](=O)[O-])c1)C(=O)c1ccc(Br)cc1	inactive
CC(NC(=O)c1ccco1)C(c1cccs1)N1CCN(c2ccccc2)CC1 (stereo not given)	inactive
O=C(Cc1ccccc1[N+](=O)[O-])OCc1cccc([N+](=O)[O-])c1	inactive
CCOc1cc(CNCCCN2CCOCC2)cc(Br)c1OCc1ccccc1Cl	inactive
O=C(NCCN1CCOCC1)c1cc2sccc2n1Cc1ccc(F)cc1	inactive
Cn1c(-c2ccc(F)cc2)cnc1NCc1ccc(F)cc1F	inactive
Cc1[nH]c2ccc(C(=O)OC(C)C(=O)N(C)c3ccccc3)cc2c1C (stereo not given)	inactive
COc1cc(/C=C2\SC(=O)N(c3ccccc3Cl)C2=O)cc([N+](=O)[O-])c1O	inactive
Cc1ccc2nc(C)cc(Nc3ccc4c(c3)OCCO4)c2c1	inactive
CC1CCN(CCCOc2ccc(OCc3ccccc3)cc2)CC1	inactive
COCCn1c(SCC(=O)c2ccccc2)nc2ccccc2c1=O	inactive
O=C(c1ccco1)N1CCN(C/C=C/c2ccccc2)CC1	inactive
Nc1cc(N2CCCCC2)c([N+](=O)[O-])cc1Cl	inactive
Cc1cc(Cl)c2oc(C(=O)N(C)Cc3nccn3C)c(C)c2c1	inactive
COc1ccccc1C(=O)Nc1ccc2c(c1)CCCN2C(=O)c1cccs1	inactive
COCCNc1c2c(nc3ccccc13)CCC2	inactive

SMILES	outcome
Cc1onc(-c2c(F)cccc2Cl)c1C(=O)N(C)CC(=O)Nc1cccc(F)c1	inactive
Cc1cc(C)c(S(=O)(=O)c2ccccc2C)c(OCC(C)(C)C)n1	inactive
CCCn1c(=O)c2ccccc2n2c(SCCOc3ccccc3)nnc12	inactive
CCOc1ccccc1N(C(=O)c1snc(C(N)=O)c1N)C(C(=O)NCc1ccccc1)c1ccc(O)cc1 (stereo not given)	inactive
Cc1oc(-c2ccoc2)nc1CN(Cc1ccccc1)CC1CC1	inactive
CCCN1CN(Cc2ccco2)c2nc3ccccc3n2C1	inactive
O=C(O)c1ccc(CSc2nc(-c3ccc(Cl)cc3)cc(C(F)(F)F)n2)cc1	inactive
CCCCc1nc2ccccc2c(N)c1CCC (tested in a mixture with another compound)	inactive
CCOC(=O)c1c(NC(=O)/C=C/C(=O)O)sc(C)c1-c1ccc(C(C)(C)C)cc1	inactive
C=C(C)Cn1c(SCC)nc2ccccc2c1=O	inactive
O=C(Nc1ccccc1N1CCN(C(=O)c2ccc(Cl)cc2)CC1)c1cccc([N+](=O)[O-])c1	inactive
CCOC(=O)C1(CCc2ccccc2)CCN(Cc2ccccn2)CC1	inactive
c1csc(CNc2nc(-c3cccs3)nc3ccccc23)c1	inactive
O=C(c1cccc(C(=O)N2CCN(c3ccccc3)CC2)c1)N1CCN(c2ccccc2)CC1	inactive
CCCCN(CCCC)/C(N)=N/c1nc(C)cc(C)n1	inactive
O=C(C1CCN(CC2CC=CCC2)CC1)N(CCc1ccccc1)Cc1ccccc1 (stereo not given)	inactive
CCOC(=O)c1c(NC(=O)C2CC(Cl)=CCC2C(=O)O)sc2c1CCCCC2 (stereo not given)	inactive
COc1ccc(C)cc1N(C(=O)c1snc(C(N)=O)c1N)C(C(=O)NC1CCCCC1)c1ccc(C)o1 (stereo not given)	inactive
CCOC(=O)c1c(N)sc(C(O)(C(F)(F)F)C(F)(F)F)c1-c1ccccc1	inactive
CNc1nc(NCc2ccccc2)c2ccccc2n1	inactive

Source: PubChem BioAssay
